Compound activity from PubChem.
TWEAK Fn14 block: TWEAK-Fn14 signaling inhibition. inhibition, % at 10 µM. hit rate 2% among 360,000. TWEAK-stimulated Fn14 reporter cells, luciferase luminescence, 8 h; in the data active = inhibition above about 50%
TROY signal inh: blocks TROY-dependent signaling in reporter cells; Q293 LMP1-TROYcd NF-kB luciferase reporter, 4 h; inhibition, % at 10 µM; hit rate 0.98% among 360,000; AID 1347056;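 active = compounds whose plate-normalised and pattern-corrected inhibition of the luciferase reporter signal at the single screening dose is 50% or more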
LMP1 NFkB inh: Epstein-Barr LMP1 NF-kappaB reporter inhibition. LMP1-induced NF-kappaB luciferase reporter cells, luminescence. inhibition, % at 12.5 µM. hit rate 0.69% among 350,000; in the data active = inhibition above about 41%; inconclusive = no clear call, values can overlap the other calls;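 note: 0% = neutral control wells and 100% = reference inhibitor control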
LGR2 antag: inhibitors of bursicon-induced Drosophila LGR2 receptor cAMP signaling; HEK293 LGR2, CRE-luciferase, bursicon-stimulated, 4 h; inhibition, % at 9.99 µM; hit rate 0.35% among 380,000;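 active = drop in luminescence signal, shown as inhibition above about 50% in the replicate tests, limit read from the data, passing the limit was not always enough; inconclusive = probably only some replicates passing the limit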;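 note: agonist challenge used bursicon conditioned medium at about half maximal strength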
PAX8 reporter: inhibitors of PAX8 transcriptional activity in RMG-I cells. hit rate 1.2% among 360,000. inhibition, % at 12.6 µM. RMG-I TPO-luciferase reporter, SteadyGlo, 24 h;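 active = mean replicate inhibition at least 60% with every replicate also reaching 60%; inconclusive = only one of the two criteria is met; inactive = mean below 60% and not all replicates reaching 60%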;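 note: luciferase light reporting Pax8 driven TPO promoter activity; plate controls were median of neutral control wells for no effect and mitoxantrone controls for full effect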
EWS-Fli inh: EWS/Fli transcriptional activity inhibition | AID 651661 | inhibition, % at 12.6 µM | hit rate 0.67% among 350,000 | A673 NR0B1-luciferase reporter, viability-normalised;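 active = mean inhibition of at least 50% after viability correction, with every replicate also passing that limit; inconclusive = mean reaches 50% but only one of two replicates passes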;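 note: firefly luciferase signal divided by Alamar Blue viability fluorescence both relative to DMSO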
* hit, by the source's call; ? = inconclusive; · = no result shown. In the library only some 3.1% were active in any assay of this set; here they are far more common.

SMILES	TWEAK Fn14 block	TROY signal inh	LMP1 NFkB inh	LGR2 antag	PAX8 reporter	EWS-Fli inh
COc1ccc(C2=Nn3c(nnc3-c3ccccc3Cl)SC2)cc1OC1CCCC1	8	53*	5	42	55	-23
CCCOc1ccc(NC(=O)c2c(-c3ccccc3)noc2C)cc1	-8	1	10	-8	-8	-7
c1ccc2cc(N3CCCCC3)ccc2c1	-47	-11	4	-37	13	-38
Cc1nc2cc(NC(=O)c3ccc(Cl)cc3)ccc2n1C	50*	-2	18	3	4	-3
CCN(CC)S(=O)(=O)c1cc(OC)ccc1N=Nc1ccc(O)c2ncccc12	30	10	-1	20	96*	28
COc1ccc(N2C(c3ccsc3)=Cc3cc4c(cc3C2c2c[nH]c3ccccc23)OCO4)cc1 (stereo not drawn)	-1	27	·	-6	73*	11
CC(C)NC(=O)Nc1ccc2c(c1)C(=O)N([C@H](C)CO)C[C@@H](C)[C@H](CN(C)C(=O)Nc1ccc(C(F)(F)F)cc1)OCCCC[C@@H](C)O2	·	·	·	0	68*	24
CCCNC(=O)N(C)C[C@@H]1Oc2ncc(-c3ccc(F)cc3)cc2C(=O)N([C@@H](C)CO)C[C@@H]1C	·	·	·	0	·	-9
CCCc1cc(=O)c2c(O)ccc(OC)c2o1	10	16	55*	5	-14	9
O=C(O)c1ccccc1NC(=O)C1CCCO1 (stereo not drawn)	0	-9	-8	·	·	·
CN(C)C(=O)c1ccc(-c2ccc3c(c2)[C@H]2[C@H](CCN2C(=O)C2CCOCC2)[C@H](CO)N3C)cc1	·	·	·	-1	-9	-7
CO[C@@H]1CN(C)C(=O)c2cc(NC(=O)C3CC3)ccc2OC[C@H](C)N(C(=O)c2cnccn2)C[C@H]1C	·	·	·	-8	-3	1
Cc1ccccc1-c1ccc([C@H]2[C@H](CO)N3C(=O)CN(C(=O)c4ccc(F)cc4)C[C@@H]23)cc1	·	·	·	12	·	4
O=C(/C=C/Nc1ccccc1F)c1ccc(Br)cc1	45	-7	-31	42	-120	·
Cc1cccc(NC(=S)N(CCN2CCOCC2)Cc2cc3cc4c(cc3[nH]c2=O)OCCO4)c1	67*	73*	-6	-18	14	3
C=C(C)c1cccc(C(C)(C)NC(=O)N2CCN(c3ccccc3OC)CC2)c1	20	-7	7	-6	106*	18
CCCC#Cc1cnc2c(c1)C(=O)N([C@@H](C)CO)C[C@@H](C)[C@@H](CN(C)Cc1ccc(F)cc1)O2	·	·	·	-2	·	0
CCn1c(SCC(=O)N2CCN(c3ccccc3)CC2)nnc1-c1cc2cc(Cl)ccc2o1	47	59*	31	·	·	·
N#Cc1c(-c2ccc(Cl)cc2)n(O)c2ccccc12	64*	50	2	·	·	·
O=C(O)Cc1ccc(NC(=O)COc2ccc3ccccc3c2)cc1	-15	3	-1	6	9	·
CNC[C@@H]1OCCCC[C@H](C)Oc2ccc(NS(C)(=O)=O)cc2C(=O)N([C@H](C)CO)C[C@@H]1C	·	·	·	-13	6	-1
O=C(Nc1ccc(Oc2ccc(Cl)cc2)c(Cl)c1)c1cc(I)cc(I)c1O	57*	72*	-3	5	1	-15
CCCSc1ccc([C@@H]2[C@H]3C(=O)N(C)C(=O)[C@H]3[C@]3(C(=O)OC)CCCN23)cc1OC	2	-14	85*	8	2	-5
Cc1ncc(CO)c2cc(C(=O)Nc3cccc(F)c3)c(=Nc3cccc(C(N)=O)c3)oc12	0	13	-2	0	-3	-1
Cc1cccc2nc(CSc3nnc4ccccn34)cn12	50*	-14	-7	·	·	·
SMILES	TWEAK Fn14 block	TROY signal inh	LMP1 NFkB inh	LGR2 antag	PAX8 reporter	EWS-Fli inh
CO[C@@H]1CN(C)C(=O)c2ccc(NC(=O)C3CC3)cc2OC[C@@H](C)N(CC2CCCC2)C[C@H]1C	·	·	·	-1	11	·
CC1(c2nnnn2-c2ccc3c(c2)OCCO3)CCC(=O)N1Cc1cccnc1 (stereo not drawn)	79*	57*	·	-36	-25	-72
O=C(O)c1cc(N/N=C/C(Cl)=C/c2ccccc2)ccc1Cl	8	-80	-10	73*	30	3
CCCCCCCCCCOC(=O)Cn1c(COc2cccc(C)c2)[n+](C)c2ccccc21	51*	46	-4	9	36	15
Cc1ccc(N=C2SC(C(=O)Nc3ccc(OC(F)(F)F)cc3)C(N)=C2C(=O)Nc2c(C)cc(C)cc2C)cc1 (stereo not drawn)	64*	13	-2	-3	21	·
N#Cc1ccc(Oc2nc(C#N)cc(-c3ccccc3)n2)cc1	39	29	12	21	3	-10
C[C@H](CO)N1C[C@H](C)[C@H](CN(C)C(=O)Nc2cccc3ccccc23)OCc2cn(nn2)CCCC1=O	·	·	·	-8	5	5
Cc1cc(Br)cn2c(Cc3ccsc3)c(-c3cccc(Cl)c3)nc12	14	19	·	15	14	14
COc1ccc(CCC(C)NC2CCCCCCC2)cc1 (stereo not drawn)	-26	-1	3	11	15	11
CCC(=O)Nc1ccc2c(c1)C(=O)N(C)C[C@H](OC)[C@H](C)CN(Cc1ccccc1)[C@@H](C)CO2	·	·	·	17	·	6
C[C@@H]1CCCCO[C@H](CN(C)S(=O)(=O)c2ccc(Cl)cc2)[C@@H](C)CN([C@H](C)CO)C(=O)c2cc(NS(=O)(=O)c3cn(C)cn3)ccc2O1	·	·	·	5	-3	-12
O=C(c1cc(-c2ccccc2Cl)nc2ccc(Br)cc12)N1CCN(c2ccccn2)CC1	58*	69*	-1	68*	-2	·
Cc1ccc(C)c(-c2cc(C(=O)Nc3cccc(C(=O)O)c3)c3ccccc3n2)c1	-23	-5	-3	-73	83*	4
CCCCOc1ccc(-c2cnc3ccccc3n2)cc1	79*	52*	16	70*	15	·
CCC(=O)NC(c1ccco1)c1cc(Cl)c2cccnc2c1O (stereo not drawn)	22	15	13	-13	85*	19
C[C@@H]1CN([C@@H](C)CO)C(=O)c2cc(C#Cc3ccncc3)cnc2O[C@H]1CN(C)C(=O)CN(C)C	·	·	·	-8	·	3
COc1ccccc1N1CCN(C2CCN(C(=O)c3ccc(F)cc3)CC2)CC1	6	8	-15	6	10	4
CCOc1ccc(/C=N/NC(=O)c2c(-c3ccccc3)noc2C)cc1	10	-5	-3	-3	1	18
Cc1ccc(NC(=O)CN2C(=O)NC(Cc3ccccc3)C2=O)cc1 (stereo not drawn)	4	-9	3	·	·	·
CSc1nnc(NC(=O)c2nc(S(=O)(=O)Cc3cccc(C)c3)ncc2Cl)s1	94*	46	?	-8	31	·
